Data from PubChem BioAssay AID1159580 (chemical genetic matrix, 2015).
Values joined by “and” are separate entries in the source; they are usually repeats but may differ in a detail not shown here. Equal values may be shown once. Out of some 5,500 compounds screened, about 2,000 (36%) were called active. Another 18% or so got no clear call; they are omitted. Cut-off read from the data, not from the text of the source: active = normalized growth mostly below about 0.91 (no sharp cut-off); inconclusive = no clear call, values can overlap the other calls; inactive = mostly above about 0.92. The list shows a part of the results.

Test: chemical genetic growth profiling, strain panel (AID 1159580);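 note: tested at 20 µM; growth read once vehicle control cultures reached saturation at 30 °C; 1 = growth at the plate median or of vehicle wells; lower values mean less growth of the strain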
Settings: S. cerevisiae deletion strains, growth OD

Measured: normalized growth

CCN(CC)CCNc1ccc(CO)c2sc3ccccc3c(=O)c12
inactive: locus YAL013W, strain DEP1, active compounds read low 1.01 | locus YAL021C, strain ccr4, active compounds read low 0.994 | locus YAL026C, strain drs2, active compounds read low 0.999 | locus YAL030W, strain snc1, active compounds read low 1.01 | locus YBL061C, strain skt5, active compounds read low 1 | locus YBR009C, strain hhf1, active compounds read low 1.01 | locus YBR021W, strain FUR4, active compounds read low 0.955 | locus YBR023C, strain chs3, active compounds read low 1 | locus YBR171W, strain sec66, active compounds read low 1.02 | locus YBR229C, strain ROT2, active compounds read low 1 | locus YBR231C, strain swc5, active compounds read low 1 | locus YBR279W, strain paf1, active compounds read low 1 | locus YCL011C, strain gbp2, active compounds read low 1 | locus YCL016C, strain dcc1, active compounds read low 1 | locus YCL029C, strain bik1, active compounds read low 1.01 | locus YCL069W, strain vba3, active compounds read low 1.01 | locus YCR088W, strain abp1, active compounds read low 1.01 | locus YDL005C, strain med2, active compounds read low 1.01 | locus YDL035C, strain GPR1, active compounds read low 0.992 | locus YDL040C, strain nat1, active compounds read low 0.993 | locus YDL074C, strain BRE1, active compounds read low 0.948 | locus YDL101C, strain DUN1, active compounds read low 0.979 | locus YDL134C, strain PPH21, active compounds read low 0.996 | locus YDL185W, strain tfp1, active compounds read low 1 | locus YDL192W, strain arf1, active compounds read low 1.01 | locus YDR001C, strain nth1, active compounds read low 1.01 | locus YDR069C, strain doa4, active compounds read low 1.01 | locus YDR101C, strain arx1, active compounds read low 1 | locus YDR137W, strain rgp1, active compounds read low 0.894 | locus YDR150W, strain NUM1, active compounds read low 1 | locus YDR159W, strain sac3, active compounds read low 1 | locus YDR162C, strain NBP2, active compounds read low 0.969 | locus YDR195W, strain ref2 1.07 | locus YDR297W, strain sur2, active compounds read low 1.01 | locus YDR318W, strain mcm21, active compounds read low 1 | locus YDR334W, strain swr1, active compounds read low 1 | locus YDR335W, strain msn5, active compounds read low 1.02 | locus YDR388W, active compounds read low 1.01 | locus YDR392W, strain spt3, active compounds read low 0.999 | locus YDR502C, strain sam2, active compounds read low 0.961 | locus YEL003W, strain gim4, active compounds read low 1.01 | locus YEL037C, strain rad23, active compounds read low 1.01 | locus YEL061C, strain CIN8 (second series), active compounds read low 0.999 | locus YEL061C, strain CIN8, active compounds read low 0.999 | locus YER015W, strain faa2, active compounds read low 1 | locus YER016W, strain bim1, active compounds read low 0.99 | locus YER110C, active compounds read low 1.02 | locus YER111C, strain swi4, active compounds read low 1 | locus YER155C, strain BEM2 (second series), active compounds read low 0.972 | locus YER155C, strain BEM2, active compounds read low 1.03 | locus YER167W, strain BCK2, active compounds read low 1 | locus YFR010W, strain ubp6, active compounds read low 0.999 | locus YGL078C, strain dbp3, active compounds read low 1.01 | locus YGL086W, strain mad1, active compounds read low 1 | locus YGL167C, strain pmr1, active compounds read low 1.01 | locus YGL173C, strain kem1, active compounds read low 1.01 | locus YGL227W, strain vid30, active compounds read low 0.989 | locus YGL240W, strain doc1, active compounds read low 1.01 | locus YGL248W, strain PDE1, active compounds read low 1 | locus YGL253W, strain hxk2, active compounds read low 1.01 | locus YGR078C, strain PAC10, active compounds read low 0.975 | locus YGR135W, strain pre9, active compounds read low 0.971 | locus YGR229C, strain SMI1, active compounds read low 0.998 | locus YGR252W, strain gcn5, active compounds read low 0.918 | locus YHR013C, strain ard1, active compounds read low 1.01 | locus YHR027C, strain rpn1, active compounds read low 1.01 | locus YHR030C, strain SLT2, active compounds read low 1.01 | locus YHR079C, strain IRE1 (second series), active compounds read low 1.01 | locus YHR079C, strain IRE1, active compounds read low 1.01 | locus YHR094C, strain hxt1, active compounds read low 1.02 | locus YHR129C, strain ARP1, active compounds read low 0.995 | locus YHR142W, strain chs7, active compounds read low 1.01 | locus YHR200W, strain rpn10, active compounds read low 1.02 | locus YIL066C, strain RNR3, active compounds read low 0.968 | locus YIL073C, strain SPO22, active compounds read low 1.18 | locus YIL125W, strain kgd1, active compounds read low 1.01 | locus YIR030C, strain dcg1, active compounds read low 1.02 | locus YJL092W, strain hpr5, active compounds read low 1 | locus YJL095W, strain BCK1 (second series), active compounds read low 1.01 | locus YJL095W, strain BCK1, active compounds read low 0.952 and 1.02 | locus YJL115W, strain asf1, active compounds read low 1.03 | locus YJL129C, strain trk1, active compounds read low 1 | locus YJL134W, strain LCB3, active compounds read low 1 | locus YJL154C, strain vps35, active compounds read low 1.01 | locus YJL164C, strain tpk1, active compounds read low 1.01 | locus YJL166W, strain qcr8, active compounds read low 1.02 | locus YJL168C, strain set2, active compounds read low 1.02 | locus YJL187C, strain SWE1 (second series), active compounds read low 0.986 | locus YJL187C, strain SWE1, active compounds read low 1 | locus YJR043C, strain POL32, active compounds read low 1 | locus YJR066W, strain TOR1, active compounds read low 0.949
